Measured values taken from PubChem BioAssay (NCATS).
Inconclusive results are not listed. Where a call stands in place of a potency, no number is given. A number with no mark means an inactive call. Calls of active or inactive are those of the source. Calls follow the shape of the dose curve; as a rule, active = well fitted curve in the direction sought with a large enough effect; inconclusive = small, poorly fitted or top-dose-only effect, or another doubt; inactive = no such curve, though single readings can be large; an effect the other way counts as inactive or inconclusive.

Experiments:
[1] = target: Aldehyde dehydrogenase, mitochondrial (Homo sapiens) (UniProt P05091); assay: qHTS for Inhibitors of the Aldehyde Dehydrogenase Family (ALDH2) Primary screen (AID 2061308); also: nearly all actives have a fitted effect of over 55% in size
[2] = target: Retinaldehyde dehydrogenase 3 (Homo sapiens) (UniProt P47895); assay: qHTS for Inhibitors of the Aldehyde Dehydrogenase Family (ALDH1A3) Primary screen (AID 2061315)

Compound | Potency [1] | Potency [2] | activity change, negative = inhibition [1] | activity change, negative = inhibition [2]
CN(C(=O)c1cccs1)c1cccnc1 | inactive | inactive |  | 
CCOc1ccc(CCNC(=O)C2COc3ccccc3O2)cc1OCC (configuration not stated) | inactive | inactive |  | 
Cn1c(SCC(=O)c2cc3ccccc3o2)nnc1-c1ccccc1 | inactive | inactive |  | 
CC1(C)CC(=O)C2=C(C1)NC(Nc1nc3ccccc3o1)=NC21CCCC1 | inactive | inactive |  | 
Oc1cccc2cc(N3CCCC3)cnc12 | inactive | inactive |  | 
O=S(=O)(c1ccc2nc(Cl)c(Cl)nc2c1)N1CCN(S(=O)(=O)c2c(F)cccc2F)CC1 | inactive | inactive |  | 
COc1cc(O)c(C(CC(=O)N2CCCC(c3ccccc3)C2)c2ccc3c(c2)OCO3)c(OC)c1 (configuration not stated) | inactive | inactive |  | 
O=S(=O)(c1ccsc1)N1CCN(c2nc(-c3cccs3)nc3ccccc23)CC1 | inactive | inactive |  | 
CC(=O)C1=C(O)C2c3c[nH]c4cccc(c34)CC2C(C)(C)N(C)C1=O (configuration not stated) | inactive | inactive |  | 
Cc1cc(C)nc(NC(=S)N2CC3CN(c4ccc(Cl)cc4C(F)(F)F)CC3C2)c1 (configuration not stated) | inactive | inactive |  | 
Fc1cc(Nc2nc(-c3ccncc3)nc3ccccc23)ccc1-c1ccc(F)c(F)c1F | inactive | inactive |  | 
Cc1c(C(=O)O)[nH]c2c1C(=O)CCC2 | inactive | inactive |  | 
CCN(CCc1cn(C)cn1)c1ncnc2ccc(-c3ccc4c(c3)OCO4)cc12 | inactive | inactive |  | 
Cc1cc(C)c(C)c(S(=O)(=O)N2CCN(S(=O)(=O)c3ccc4c(c3)OCCO4)CC2)c1C | inactive | inactive |  | 
O=C(Nc1ncc(Cc2ccc(C(F)(F)F)cc2)s1)c1cccc(-c2ccccc2)c1 | inactive | inactive |  | 
Cc1cc(C2N=C(Nc3nc4ccccc4o3)NC3=C2C(=O)CCC3)n[nH]1 (configuration not stated) | inactive | inactive |  | 
Cc1ccccc1-c1nc(NCc2ccc(-c3cccnc3)cc2)c2ccccc2n1 | inactive | inactive |  | 
Clc1ccc(CSc2nc3ncc(Br)cc3[nH]2)cc1 | inactive | inactive |  | 
N#Cc1ccc(N[S+](=O)([O-])c2ccc(Nc3nc(-c4ccccc4)cs3)cc2)cc1 | inactive | inactive |  | 
Cc1ccc(C(=O)NCC(=O)OC(C(=O)Nc2cc(C(F)(F)F)ccc2Cl)c2ccccc2)cc1 (configuration not stated) | inactive | inactive |  | 
Cc1ccnc(NC(=S)N2CCN(c3cccc(C(F)(F)F)c3)C2)c1 | inactive | inactive |  | 
CC1OC(OC2C(O)COC(O[C@@H]3[C@@H](O)[C@@H](O)[C@H](OC4C(OC(=O)[C@]56CCC(C)(C)CC5C5=CCC7[C@@]8(C)C[C@H](O)[C@H](OC9OC(CO)C(O)C(O)C9O)[C@@](C)(CO)C8[C@H](O)C[C@@]7(C)[C@]5(C)CC6)OCC(O)C4O)O[C@H]3C)C2O)C(O)C(O)C1O (some centres not stated) |  |  | 13.1% [at 11.2 µM] | 4.77% [at 11.2 µM]

Compound | Potency [1] | Potency [2] | activity change, negative = inhibition [1] | activity change, negative = inhibition [2]
CC(C)CC(O)C(=O)Nc1cc(C(F)(F)F)ccc1Cl (configuration not stated) | inactive | inactive |  | 
O=C(O)c1ccc(-c2ccc3ncnc(NCCc4cnc[nH]4)c3c2)o1 | inactive | inactive |  | 
Cc1cccc(CNc2ccc(S(=O)(=O)Nc3nccs3)cc2)c1O | inactive | inactive |  | 
Cn1c2ccsc2c2ncn(Cc3ccccc3F)c(=O)c21 | inactive | inactive |  | 
Clc1ccccc1-c1nc(NCc2ccc(-c3cccnc3)cc2)c2ccccc2n1 | inactive | inactive |  | 
O=C1CCCC2=C1C1(CCCC1)N=C(Nc1nc3cc(Cl)ccc3o1)N2 | inactive | inactive |  | 
COc1cc(O)c(C(CC(=O)N2CCOCC2)c2ccc(C)cc2)c(OC)c1 (configuration not stated) | inactive | inactive |  | 
NC(=O)c1c(-c2ccccc2)no[n+]1[O-] | inactive | inactive |  | 
N[C@@H](Cc1ccccc1)C(=O)Nc1ccc(Cl)cc1C(=O)c1ccc[nH]1 | inactive | inactive |  | 
Cc1c(C(=O)NCC2CCCO2)[nH]c2c1C(=O)CCC2 (configuration not stated) | inactive | inactive |  | 
CC(=O)O[C@@H]1C(=O)O[C@@H]2[C@H]1OC(=O)[C@@H]2OC(C)=O | inactive | inactive |  | 
COc1ccc(C(=O)O)cc1COc1ccc(NC(C)=O)cc1 | inactive | inactive |  | 
COc1ccc(C2Nc3ccccc3C(=O)N2Cc2ccccn2)cc1COc1c(C)cccc1C (configuration not stated) | inactive | inactive |  | 
Cc1cn([C@H]2C[C@H](N[S+](=O)([O-])Cc3cccc([N+](=O)[O-])c3)[C@@H](CO)O2)c(=O)[nH]c1=O | inactive | inactive |  | 
CC1=C(C(=O)Nc2nc3ccccc3s2)C(c2[nH]ncc2Cl)N=C(Nc2nc3ccccc3o2)N1 (configuration not stated) | inactive | inactive |  | 
O=C(COC(=O)CNC(=O)c1ccccc1)Nc1cc(C(F)(F)F)ccc1Cl | inactive | inactive |  | 
Cc1nc(CNc2ncnc3ccc(-c4oc(-c5ccccc5)nc4C)cc23)cs1 | inactive | inactive |  | 
Cc1ccc2oc(NC3=NC4(CCCC4)C4=C(CCCC4=O)N3)nc2c1 | inactive | inactive |  | 
Fc1ccc(Nc2nc(-c3ccncc3Cl)nc3ccccc23)cc1F | inactive | inactive |  | 
Cc1ccc(NC(=O)CN2C(=O)N/C(=C\c3cccn3-c3cccc(C(=O)O)c3)C2=O)cc1 | inactive | inactive |  | 
N#Cc1ccccc1-c1csc(N2CCC(C(N)=O)CC2)n1 | inactive | inactive |  | 
Oc1cccc2c(-c3nn[nH]n3)ccnc12 | inactive | inactive |  | 

Compound | Potency [1] | Potency [2] | activity change, negative = inhibition [1] | activity change, negative = inhibition [2]
CC(=O)N1CCc2cc(S(=O)(=O)N3CCN(S(=O)(=O)c4c(F)cccc4F)CC3)ccc21 | inactive | inactive |  | 
CNC(=O)c1ccc(-c2cnc3cnc(C(=O)N(C)c4ccc(Cl)cc4)cn23)cc1 | inactive | inactive |  | 
Cc1cc(N[S+](=O)([O-])c2ccc(NC(=O)Cn3c(=O)oc4ccc(Cl)cc43)cc2)no1 | inactive | inactive |  | 
COc1cc2nc(N3CCN(C)CC3)nc(NCCN(C)C)c2cc1OC | inactive | inactive |  | 
O=C(c1ccccc1O)N(Cc1ccccc1)Cc1ccccc1 | inactive | inactive |  | 
CCOC(=O)C1CCN(C(=O)C2(NC(=O)Nc3ccc(F)cc3F)CCCCC2)CC1 | inactive | inactive |  | 
CCc1nn2c(=O)cc(NC3CNC3)nc2s1 | inactive | inactive |  | 
O=C1Nc2ccccc2C1Cc1cc(Cl)c(O)c(Cl)c1 (configuration not stated) | inactive | inactive |  | 
CCOc1ccc(C(=O)Nc2ccc(-c3nc4ccccc4[nH]3)cc2)cc1[N+](=O)[O-] | inactive | inactive |  | 
O=C(Cn1nc(C2CC2)ccc1=O)NCCc1ccccc1 | inactive | inactive |  | 
COc1cccc(C2=Nn3c(nnc3-c3ccc(OC)cc3OC)SC2)c1 | inactive | inactive |  | 
CC(C)c1cc(C(C)C)c(S(=O)(=O)Nc2cccc3cccnc23)c(C(C)C)c1 | inactive | inactive |  | 
Cc1ccc(NS(=O)(=O)c2ccc3c(c2)n(C)c(=O)n3C)cc1C | inactive | inactive |  | 
Fc1ccc(Nc2nc(-c3ccnc(C(F)(F)F)c3)nc3ccccc23)cc1F | inactive | inactive |  | 
Cc1cc2c(s1)c1cnn(Cc3ccc(OC(F)F)cc3)c(=O)c1n2C | inactive | inactive |  | 
OCc1cn(Cc2ccc(O)c3ncccc23)cn1 | inactive | inactive |  | 
Cn1ccc2cc(-c3ccc4ncnc(NCc5cccnc5)c4c3)ccc21 | inactive | inactive |  | 
Cc1cccc(-n2cnc3cc(C(=O)N4CCOCC4)ccc32)c1 | inactive | inactive |  | 
N#Cc1cccc(-c2ccc(CNc3nc(-c4ccccc4C(F)(F)F)nc4ccccc34)cc2)c1 | inactive | inactive |  | 
COc1cccc(-c2ccc3ncnc(N(C)Cc4ccco4)c3c2)c1 | inactive | inactive |  | 
Cc1cncc(NC(=S)N2CCN(c3cccc(C(F)(F)F)c3)CC2)c1 | inactive | inactive |  | 
O=C1CCCC2=C1C(c1[nH]ncc1Cl)N=C(c1nc3ccccc3o1)N2 (configuration not stated) | inactive | inactive |  | 

Compound | Potency [1] | Potency [2] | activity change, negative = inhibition [1] | activity change, negative = inhibition [2]
O=C1Nc2ccccc2/C1=C\c1cc(Br)c(O)c(Br)c1 | inactive | inactive |  | 
COc1ccc(C2=Nn3c(nnc3-c3ccccc3C(F)(F)F)SC2)cc1OCC1CC1 | inactive | inactive |  | 
CCN(CC)C(=O)COC(=O)c1ccc(S(C)(=O)=O)c([N+](=O)[O-])c1 | inactive | inactive |  | 
CCCn1c(C)nc2c(N3CCCN(Cc4ccccc4)CC3)nc(C)nc21 | inactive | inactive |  | 
O=C(Nc1ccc(Cl)c(Cl)c1)Nc1nc(-c2ccncc2)cs1 | inactive | inactive |  | 
O=C(Nc1ccc(-c2nc3ccccc3[nH]2)cc1)c1ccc(Oc2ccccc2)cc1 | inactive | inactive |  | 
COCC(=O)NCCc1nc2ccccc2n1CCOc1ccc(C)cc1 | inactive | inactive |  | 
CCN1CCN(C(=S)c2ccc(O)cc2)CC1 | inactive | inactive |  | 
CN(Cc1ccco1)c1ncnc2ccc(-c3ccc4c(c3)OCO4)cc12 | inactive | inactive |  | 
CCOC(=O)C1CCN(C(=O)C(C)(C)NC(=O)Nc2ccc([N+](=O)[O-])cc2)CC1 | inactive | inactive |  | 
O=C(Nc1ccc(F)c(F)c1)Nc1nnc(-c2ccncc2)s1 | inactive | inactive |  | 
Fc1cc(Nc2nc(-c3ccncc3)nc3ccccc23)ccc1-c1cccc(OC(F)F)c1 | inactive | inactive |  | 
Cc1ccc(OCCn2c(CCNC(=O)c3ccncc3)nc3ccccc32)cc1 | inactive | inactive |  | 
NC(=O)C1CCN(c2cc(-c3ccc4c(c3)OCCCO4)ncn2)CC1 | inactive | inactive |  | 
O=C(CSc1nnc(-c2cccc(S(=O)(=O)N3CCCC3)c2)n1-c1ccccc1)Nc1ccccc1 | inactive | inactive |  | 
C=CC(C)(C)c1[nH]c2ccccc2c1C[C@@H]1NC(=O)[C@H](C)NC1=O | inactive | inactive |  | 
CNc1nc(C#N)c(-c2cccc3ccccc23)o1 | inactive | inactive |  | 
Cc1c(P(=S)(c2ccccc2)c2ccccc2)[n+]2ccccc2n1CCCCc1ccccc1 | inactive | inactive |  | 
CNc1oc(-c2ccccc2-c2ccccc2)nc1C#N | inactive | inactive |  | 
Oc1cccc(C2NC(=S)Nc3cccc(F)c32)c1 (configuration not stated) | inactive | inactive |  | 
